Assay results as given in PubChem BioAssay (NCATS).
Results filed as inconclusive are left out. Where a call stands in place of a potency, no number is given. A number with no mark means an inactive call. Active and inactive are the calls of the source. Unless noted, calls come from the whole dose curve; as a rule, active = well fitted curve in the direction sought with a large enough effect; inconclusive = small, poorly fitted or top-dose-only effect, or another doubt; inactive = no such curve, though single readings can be large; an effect the other way counts as inactive or inconclusive.

What was measured:
[1] = molecular target: ATP-dependent 6-phosphofructokinase (Trypanosoma brucei brucei) (UniProt O15648); assay: qHTS Assay to Find Inhibitors of T. brucei phosphofructokinase: hit validation (AID 492961);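 note: luminescence reports ADP formed as PFK phosphorylates fructose-6-phosphate with ATP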
Procedure, shortened: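 Compounds titrated; %activity normalized to 0x and 1x enzyme controls, curve-fitted. Readout: ADP-Glo luminescence after 45 min room-temperature reaction of 1.25 nM PFK, 0.1 mM ATP, 0.5 mM F6P, pH 8.0.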

[2] = molecular target: Luciferin 4-monooxygenase (Photinus pyralis) (UniProt P08659); assay: Biochemical firefly luciferase enzyme assay for NPC (AID 624030);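 note: purified P. pyralis luciferase at 10 nM with luciferin and ATP substrate; nearly all actives have a fitted effect of over 70% in size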
Procedure, shortened: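 Purified P. pyralis luciferase at 10 nM in 50 mM Tris Acetate (final), luminescence read within 5 minutes of enzyme addition to compounds. Activity normalised to PTC124 versus DMSO; concentration-response curves classed by r2, magnitude and activity.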

7G8 = assay: qHTS profiling for inhibitors of Plasmodium falciparum proliferation (AID 504749); note: nearly all actives have a fitted effect of over 60% in size; note: potency is the fitted concentration of half-maximal effect; settings: P. falciparum in erythrocytes, SYBR Green DNA, 72 h; series mostly up to 12.8 µM
Procedure, shortened: (§1)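 SYBR Green fluorescence (ex 485 nm, em 535 nm) reports parasite DNA after 72 h compound exposure of infected red cells at 0.3% parasitemia, 2.5% hematocrit; signal normalized to 0.29 uM artemisinin and vehicle wells.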

AA1029 = assay: as above; settings: P. falciparum in erythrocytes, SYBR Green DNA, 72 h; series mostly up to 12.8 µM
Procedure, shortened: as §1

CP194 = assay: as above; settings: P. falciparum in erythrocytes, SYBR Green DNA, 72 h; series mostly up to 12.8 µM
Procedure, shortened: as §1

CP203 = assay: as above; settings: P. falciparum in erythrocytes, SYBR Green DNA, 72 h; series mostly up to 12.8 µM
Procedure, shortened: as §1

CP215 = assay: as above; settings: P. falciparum in erythrocytes, SYBR Green DNA, 72 h; series mostly up to 12.8 µM
Procedure, shortened: as §1

CP265 = assay: as above; settings: P. falciparum in erythrocytes, SYBR Green DNA, 72 h; series mostly up to 12.8 µM
Procedure, shortened: as §1

DFO2036 = assay: as above; settings: P. falciparum in erythrocytes, SYBR Green DNA, 72 h; series mostly up to 12.8 µM
Procedure, shortened: as §1

DIV14 = assay: as above; settings: P. falciparum in erythrocytes, SYBR Green DNA, 72 h; series mostly up to 12.8 µM
Procedure, shortened: as §1

GB4 = assay: as above; settings: P. falciparum in erythrocytes, SYBR Green DNA, 72 h; series mostly up to 12.8 µM
Procedure, shortened: as §1

[3] = S16 Schwann cell PMP22 intronic element firefly luciferase assay (AID 624032); note: nearly all actives have a fitted effect of over 30% in size; note: potency is the fitted concentration of half-maximal effect
Procedure, shortened: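 Rat S16 Schwann cells stably carrying firefly luciferase driven by a PMP22 intronic element, in 10% FBS, treated 24 h at 37 C. ONE-Glo luminescence normalized to PTC124 control and DMSO (0%); curves classed by r2, magnitude and activity.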

[4] = S16 Schwann cell PMP22 intronic element beta-lactamase assay (AID 624044; calls by dose curve; note: nearly all actives have a fitted effect of over 15% in size)
Procedure, shortened: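 Beta-lactamase reporter under a PMP22 intronic regulatory element in stable S16 rat Schwann cells; 24 h compound exposure. 460 nm blue signal normalized between DMSO (0%) and potassium clavulanate, with 535 nm FRET tracking viability; curves classed by r2 and response.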

CP335 = assay: qHTS profiling for inhibitors of Plasmodium falciparum proliferation (AID 504749); note: nearly all actives have a fitted effect of over 60% in size; note: potency is the fitted concentration of half-maximal effect; settings: P. falciparum in erythrocytes, SYBR Green DNA, 72 h; series mostly up to 12.8 µM
Procedure, shortened: as §1

[5] = molecular target: Cytochrome P450 2C9 (Homo sapiens) (UniProt P11712); assay: qHTS Assay for Inhibitors and Substrates of Cytochrome P450 2C9 (AID 883); note: nearly all actives have a fitted effect of over 60% in size
Procedure, shortened: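 Human CYP2C9 (10nM) with Luciferin-H at 100uM (its KM) in 25mM KPO4; compound preincubated 10 min at 37C, then NADPH regeneration for 60 min at 37C. Luciferin read by luminescence after detection reagent; normalized to 57uM sulphaphenazole as full inhibition.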

[6] = molecular target: Cytochrome P450 2D6 (Homo sapiens) (UniProt P10635); assay: qHTS Assay for Inhibitors and Substrates of Cytochrome P450 2D6 (AID 891); note: potency is the fitted concentration of half-maximal effect; nearly all actives have a fitted effect of over 60% in size
Procedure, shortened: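 Luminescent read-out of luciferin formed by 5 nM human CYP2D6 demethylating 30 uM Luciferin-ME EGE (Km level) over 60 min at room temperature after NADPH regeneration addition. Data normalized to full inhibition by 1.43 uM quinidine.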

Chain of Luciferin 4-monooxygenase (Photinus pyralis) (P08659 whole entry, looked up): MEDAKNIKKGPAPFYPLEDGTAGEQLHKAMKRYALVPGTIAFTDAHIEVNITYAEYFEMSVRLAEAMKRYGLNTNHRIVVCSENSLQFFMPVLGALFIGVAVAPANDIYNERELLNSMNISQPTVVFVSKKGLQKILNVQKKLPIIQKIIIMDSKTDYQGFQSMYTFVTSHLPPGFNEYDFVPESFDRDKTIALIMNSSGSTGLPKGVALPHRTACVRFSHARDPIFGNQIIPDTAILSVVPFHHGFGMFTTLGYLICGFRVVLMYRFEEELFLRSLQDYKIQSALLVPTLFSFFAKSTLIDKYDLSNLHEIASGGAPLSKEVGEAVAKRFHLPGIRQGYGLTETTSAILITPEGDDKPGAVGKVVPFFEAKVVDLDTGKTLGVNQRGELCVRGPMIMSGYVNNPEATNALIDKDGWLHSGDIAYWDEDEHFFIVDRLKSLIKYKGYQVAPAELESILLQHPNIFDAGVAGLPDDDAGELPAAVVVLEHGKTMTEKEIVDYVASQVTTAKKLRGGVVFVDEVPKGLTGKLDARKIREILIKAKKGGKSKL
Chain of ATP-dependent 6-phosphofructokinase (Trypanosoma brucei brucei) (O15648 whole entry, looked up): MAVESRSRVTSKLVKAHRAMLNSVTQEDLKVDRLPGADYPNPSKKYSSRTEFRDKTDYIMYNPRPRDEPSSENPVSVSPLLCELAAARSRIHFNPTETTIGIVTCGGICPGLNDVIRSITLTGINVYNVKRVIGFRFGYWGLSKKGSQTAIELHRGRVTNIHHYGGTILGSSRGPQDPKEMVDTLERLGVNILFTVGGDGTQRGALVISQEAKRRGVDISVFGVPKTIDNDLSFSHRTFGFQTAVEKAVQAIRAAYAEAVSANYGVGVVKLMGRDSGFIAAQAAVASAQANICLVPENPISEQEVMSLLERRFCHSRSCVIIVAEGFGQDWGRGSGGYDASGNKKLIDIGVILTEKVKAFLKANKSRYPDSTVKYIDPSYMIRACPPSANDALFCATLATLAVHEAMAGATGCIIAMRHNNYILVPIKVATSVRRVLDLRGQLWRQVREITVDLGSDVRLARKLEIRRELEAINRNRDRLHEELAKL
Chain of Cytochrome P450 2C9 (Homo sapiens) (P11712 whole entry, looked up): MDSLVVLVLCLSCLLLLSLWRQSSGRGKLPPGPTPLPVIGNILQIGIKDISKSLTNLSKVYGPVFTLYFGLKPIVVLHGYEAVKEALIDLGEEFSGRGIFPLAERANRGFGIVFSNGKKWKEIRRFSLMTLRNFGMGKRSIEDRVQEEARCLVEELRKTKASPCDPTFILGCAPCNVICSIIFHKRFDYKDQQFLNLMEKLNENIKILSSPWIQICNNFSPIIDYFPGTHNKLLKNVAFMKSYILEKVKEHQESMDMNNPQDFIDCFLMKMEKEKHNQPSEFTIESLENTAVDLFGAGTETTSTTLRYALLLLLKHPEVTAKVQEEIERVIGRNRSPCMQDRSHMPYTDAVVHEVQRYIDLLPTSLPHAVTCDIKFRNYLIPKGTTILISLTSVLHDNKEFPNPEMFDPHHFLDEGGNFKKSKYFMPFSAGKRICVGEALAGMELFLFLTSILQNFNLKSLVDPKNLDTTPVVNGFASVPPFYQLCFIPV
Chain of Cytochrome P450 2D6 (Homo sapiens) (P10635 whole entry, looked up): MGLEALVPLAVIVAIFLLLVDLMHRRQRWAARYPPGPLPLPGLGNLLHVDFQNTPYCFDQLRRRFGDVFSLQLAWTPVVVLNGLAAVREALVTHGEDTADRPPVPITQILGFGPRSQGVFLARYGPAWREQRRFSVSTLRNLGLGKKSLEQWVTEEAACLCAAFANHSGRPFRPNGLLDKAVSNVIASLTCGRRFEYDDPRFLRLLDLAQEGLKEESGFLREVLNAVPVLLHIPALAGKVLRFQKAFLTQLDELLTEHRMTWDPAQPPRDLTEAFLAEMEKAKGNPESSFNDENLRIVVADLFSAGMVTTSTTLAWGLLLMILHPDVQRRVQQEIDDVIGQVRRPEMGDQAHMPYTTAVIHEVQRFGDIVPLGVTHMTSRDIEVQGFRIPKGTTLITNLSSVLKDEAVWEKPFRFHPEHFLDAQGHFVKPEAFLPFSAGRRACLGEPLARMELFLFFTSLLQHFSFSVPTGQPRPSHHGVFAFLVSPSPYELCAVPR

SMILES | outcome [1] | Potency [2] | Potency (7G8) | Potency (AA1029) | Potency (CP194) | Potency (CP203) | Potency (CP215) | Potency (CP265) | Potency (DFO2036) | Potency (DIV14) | Potency (GB4) | Potency [3] | Potency [4] | Potency (CP335) | Potency [5] | Potency [6]
COc1ccc(C[C@@](C)(N)C(=O)O)cc1OC | inactive | inactive | inactive | inactive | inactive | inactive | inactive | inactive | inactive | inactive | inactive |  |  |  |  | 
CC[C@](C)(CN(C)C)OC(=O)c1ccccc1 | inactive | inactive | inactive | inactive | inactive |  | inactive | inactive | inactive |  |  | inactive | inactive |  |  | 
O=C(N/N=C\c1ccc([N+](=O)[O-])o1)c1ccc(O)cc1 | inactive | inactive | 794 nM (active) | 3.98 µM (active) | 3.61 µM (active) | 5.1 µM (active) | 4.55 µM (active) | 3.16 µM (active) | 2.82 µM (active) | 3.22 µM (active) | 1.81 µM (active) | 3.46 µM (active) | inactive | 2.03 µM (active) |  | 
CC1=C(C(=O)O)N2C(=O)[C@@H](NC(=O)[C@@H](N)c3ccc(O)cc3)[C@@H]2SC1 | inactive |  | inactive | inactive | inactive | inactive | inactive | inactive |  | inactive | inactive | inactive |  | inactive |  | 
O=C(/C=C\c1ccc(O)c(O)c1)O[C@@H]1C[C@](O)(C(=O)O)C[C@@H](O)[C@@H]1O |  |  |  |  |  |  |  |  |  |  |  |  |  |  | inactive | 
O[C@@](CCN1CCCC1)(c1ccccc1)C1CCCCC1 |  | inactive | 4470 nM (active) |  |  |  |  |  | inactive | 2.87 µM (active) | inactive | inactive |  | inactive |  | 
CO[C@H]1[C@H](O[C@H]2O[C@@H](C)[C@@H](O[C@@H]3C[C@](C)(O)[C@H](O)[C@H](C)O3)[C@@H](N(C)C)[C@@H]2O)[C@@H](CC=O)C[C@@H](C)[C@@H](O[C@H]2CC[C@H](N(C)C)[C@H](C)O2)/C=C\C=C/C[C@@H](C)OC(=O)C[C@H]1O | inactive |  |  |  |  |  |  | inactive | inactive | inactive |  | inactive |  |  |  | 
CN[C@H]1[C@H](O)[C@@H](O[C@@H]2[C@H](O)[C@@H](O[C@H]3OC(CN)=CC[C@H]3N)[C@@H](N)C[C@H]2N)OC[C@@]1(C)O |  | inactive | inactive | inactive | inactive | inactive | inactive | inactive | inactive | inactive | inactive | inactive | inactive | inactive |  | 
CCOC(=O)[C@H](CCc1ccccc1)N[C@@H](C)C(=O)N1[C@H](C(=O)O)C[C@H]2CCC[C@@H]21 | inactive |  | inactive | inactive | inactive | inactive | inactive | inactive |  | inactive | inactive | inactive | inactive | inactive |  | 
C[C@H]1CS(=O)(=O)CCN1/N=C\c1ccc([N+](=O)[O-])o1 | inactive | inactive |  | inactive | inactive | inactive | inactive | inactive | inactive |  |  |  |  | inactive |  | 
C[C@@H]1O[C@H](O[C@@H]2\C=C/C=C\C=C/C=C\C[C@H](C)OC(=O)/C=C\[C@H]3O[C@@H]3C[C@H](O)C[C@]3(O)C[C@@H](O)[C@@H](C(=O)O)[C@H](C2)O3)[C@@H](O)[C@H](N)[C@@H]1O (stereo in doubt) | inactive |  | inactive | inactive | inactive | inactive | inactive | inactive |  | inactive | inactive | inactive | inactive | inactive |  | 
Cn1nnnc1SCC1=C(C(=O)O)N2C(=O)[C@@H](NC(=O)[C@@H](O)c3ccccc3)[C@@H]2SC1 | inactive | inactive |  | inactive | inactive | inactive | inactive | inactive | inactive | inactive | inactive | inactive | inactive | inactive |  | 
Cc1ccc2c(c1)c1c3n2CCN[C@H]3CCC1 |  | inactive | 6310 nM (active) |  |  |  | inactive |  | inactive | 6.01 µM (active) |  | inactive | inactive |  |  | 
NC[C@@H]1O[C@H](O[C@@H]2[C@H](O[C@@H]3O[C@H](CO)[C@@H](O)[C@@H]3O)[C@@H](O)[C@@H](N)C[C@H]2N)[C@@H](N)[C@H](O)[C@@H]1O | inactive |  |  | inactive | inactive | inactive |  | inactive | inactive | inactive | inactive |  | inactive | inactive |  | 
CC(C)(C)NC[C@@H](O)COc1ccccc1C1CCCC1 |  | inactive | 708 nM (active) | 2.82 µM (active) | 5.73 µM (active) | 3.22 µM (active) | 4.55 µM (active) |  |  | 2.03 µM (active) | 1.81 µM (active) |  | inactive | 3.61 µM (active) |  | 2.51 µM (active)
